This note sets out measurements from the supplement of paper PMC12067093, “Discovery and optimisation of a covalent ligand for TRIM25 and its application to targeted protein ubiquitination” (Chemical Science, 2025).

Compound in this test: CC1Cc2ccccc2N1C(=O)C1CCCN(C1)C(=O)CCl (mixture of isomers) [TRIM25 ligand 11 (diastereomer mixture)]
The test is described as follows: probe-labelled cysteine peptide fold change vs DMSO (competition) (log2 fold change); higher = less target engagement (more negative = stronger competition). The note with it: THP-1, incubation time: 4 h.

Of roughly 21,000 targets only a part is listed; those with the largest changes were picked by preference.
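Also: competitive chemoproteomic profiling in live THP-1 cells with an iodoacetamide desthiobiotin (IA-DTB) probe, comparing probe-labelled peptide intensities in compound-treated cells against DMSO-treated controls.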

With “LTA4H_P09960_26_CSVDFTR (UniProt P09960)”, the “probe-labelled cysteine peptide fold change” value (10 µM) is -0.0535 and the “probe-labelled cysteine peptide fold change” value (50 µM) was -0.00265.
For the target “MAN2C1_Q9NTJ4_29_FVSPLYFTDCNLR (UniProt Q9NTJ4)”, the “probe-labelled cysteine peptide fold change” value (10 µM) turned out to be 0.111.
Turning to “NCAPG_Q9BPX3_177_DDECPVVNAYATLIENDSNPEVR (UniProt Q9BPX3)”, the “probe-labelled cysteine peptide fold change” value runs as follows: (10 µM) -0.316; (50 µM) -0.473.
For “LYST_Q99698_3649_LCYVQSLAGHK (UniProt Q99698)” the same measures were 0.0365 and -0.124.
For “MCM5_P33992_221_CVDFQTLK (UniProt P33992)” the same measures were -0.0141 and 0.0951.
Regarding “MIA3_Q5JRA6_1513_AGLEDECK (UniProt Q5JRA6)”, the “probe-labelled cysteine peptide fold change” value (10 µM) is 0.0174.
As to “MRE11_P49959_249_HGSTNFIPEQFLDDFIDLVIWGHEHECK (UniProt P49959)”, the “probe-labelled cysteine peptide fold change” value reads like this: (10 µM) -0.0677; (50 µM) -0.0212.
Regarding “MIF4GD_A9UHW6_150_EEEVDCLVLQLHR (UniProt A9UHW6)”, the “probe-labelled cysteine peptide fold change” value (10 µM) was found to be 0.222.
As for “MBTPS2_O43462_386_SSSSSFCIIPSLETHTR (UniProt O43462)”, the “probe-labelled cysteine peptide fold change” value (10 µM) is -0.0619.
Turning to “MED14_O60244_635_AGEMCAFNK (UniProt O60244)”, the “probe-labelled cysteine peptide fold change” value is -0.0268 (10 µM) and -0.0566 (50 µM).
As for “MYCBP2_O75592_4406+4413_NEEHCLPCLHGCDK (UniProt O75592)”, the “probe-labelled cysteine peptide fold change” value (10 µM) is -0.0669.
Turning to “MINK1_Q8N4C8_129_EDCIAYICR (UniProt Q8N4C8)”, the “probe-labelled cysteine peptide fold change” value (10 µM) was found to be 0.00524.
The same measure, in the same setting: the value for “METTL18_O95568_48_CSAEQFDLPQDHLWEHK (UniProt O95568)” was -0.285.
On the same count and under the same terms, the value for “MTHFS_P49914_180_EQICLQVPVNENDMK (UniProt P49914)” was -0.00999.
Take “NBEAL2_Q6ZNJ1_2335_ALEGIISNFGQTPCQLLK (UniProt Q6ZNJ1)”: the “probe-labelled cysteine peptide fold change” value runs as follows: (10 µM) 0.0509; (50 µM) -0.034.
For “MECP2_P51608_429_GGSLESDGCPKEPAK (UniProt P51608)” the same measures were -0.274 and -0.613.
As to “MAP1S_Q66K74_841_HDPLPDPLKVPPPLPDPSSICMVDPEMLPPK (UniProt Q66K74)”, the “probe-labelled cysteine peptide fold change” value (10 µM) is -0.202.
As to “LYPLA2_O95372_213_TYPGVMHSSCPQEMAAVK (UniProt O95372)”, for the setting “10 µM”, the “probe-labelled cysteine peptide fold change” value stood at 0.0451.
With “MTA3_Q9BTC8_109_CSVALLNETESVLSYLDK (UniProt Q9BTC8)”, the “probe-labelled cysteine peptide fold change” value (10 µM) was determined as 0.851.
With “MSTO1_Q9BUK6_232_LHFYVEECDYLQGFQILCDLHDGFSGVGAK (UniProt Q9BUK6)”, the “probe-labelled cysteine peptide fold change” value was 0.183 (10 µM) and -0.0331 (50 µM).
Take “MOV10_Q9HCE1_650_LVSAQFPIDHFTHIFIDEAGHCMEPESLVAIAGLMEVK (UniProt Q9HCE1)”: the “probe-labelled cysteine peptide fold change” value (10 µM) worked out at 0.00257.
Still for that read-out and setting: the value for “MRPL38_Q96DV4_290_QDQPIDFSEDARPSPCYQLAQR (UniProt Q96DV4)” was -0.028.
For the target “MOV10_Q9HCE1_172_NGGTQSVTLTHLFPLCR (UniProt Q9HCE1)”, the “probe-labelled cysteine peptide fold change” value by setting is: (10 µM) 0.234; (50 µM) 0.148.
For “MTF2_Q9Y483_133_CGQGYHQLCHTPHIDSSVIDSDEK (UniProt Q9Y483)” the same measures were 0.12 and 0.228.
For “NAE1_Q13564_384_LLCSNSAFLR (UniProt Q13564)” the same measures were -0.025 and -0.00331.
Regarding “MTA2_O94776_209_ALDCSSSIR (UniProt O94776)”, under “10 µM”, the “probe-labelled cysteine peptide fold change” value is -0.025.
Consider “MAN2C1_Q9NTJ4_871_WMDLSEHGFGLALLNDCK (UniProt Q9NTJ4)”, for which the “probe-labelled cysteine peptide fold change” value reads like this: (10 µM) 0.38; (50 µM) 0.327.
In the case of “MIS18A_Q9NYP9_85_AQLEEEAAAAEERPLVFLCSGCR (UniProt Q9NYP9)”, the “probe-labelled cysteine peptide fold change” value (10 µM) was -0.0813.
As to “MBIP_Q9NS73_243_DCGNQAVEER (UniProt Q9NS73)”, the “probe-labelled cysteine peptide fold change” value is, setting by setting: (10 µM) -0.0155; (50 µM) -0.0072.
For “NACC1_Q96RE7_178_VKTEQQESDSVQCMPVAK (UniProt Q96RE7)” the same measures were -0.28 and -0.426.
For “MED15_Q96RN5_618_QQYLCQPLLDAVLANIR (UniProt Q96RN5)” the same measures were -0.00606 and 0.36.
For “NAPA_P54920_84_HDAATCFVDAGNAFK (UniProt P54920)” the same measures were 0.0886 and 0.00981.
Consider “MCM2_P49736_624_CTVIAAANPIGGR (UniProt P49736)”, for which the “probe-labelled cysteine peptide fold change” value is, setting by setting: (10 µM) 0.0682; (50 µM) 0.0292.
On to “MYO18A_Q92614_1046_LHFVHCFLPVAEGWAGEPR (UniProt Q92614)”, for which the “probe-labelled cysteine peptide fold change” value (10 µM) stood at 0.231 and the “probe-labelled cysteine peptide fold change” value (50 µM) is 0.422.
The corresponding values for “MYH9_P35579_671_CIIPNHEKK (UniProt P35579)” are -0.608 and -0.373.
As for “MOB4_Q9Y3A3_134_HTLDGAACLLNSNK (UniProt Q9Y3A3)”, the “probe-labelled cysteine peptide fold change” value is -0.19 (10 µM) and -0.629 (50 µM).
The corresponding values for “MT1E_P04732_50_CAQGCVCK<|>MT1F_P04733_50_CAQGCVCK<|>MT1B_P07438_50_CAQGCVCK<|>MT1L_Q93083_50_CAQGCVCK (UniProt Q93083+P07438+P04733+P04732)” are -0.000901 and 0.116.
For “MCL1_Q07820_286_TINQESCIEPLAESITDVLVR (UniProt Q07820)” the same measures were -0.36 and -0.583.
As to “NAPA_P54920_103_KADPQEAINCLMR (UniProt P54920)”, the “probe-labelled cysteine peptide fold change” value was 0.0661 (10 µM) and 0.0556 (50 µM).
For “MRPS24_Q96EL2_103_FMWGTFPGCLADQLVLK (UniProt Q96EL2)” the same measures were 0.183 and 0.203.
The corresponding values for “MDN1_Q9NU22_1394_ALEFGEPVLLVGDTGCGK (UniProt Q9NU22)” are -0.0161 and 0.145.
Consider “MACF1_Q9UPN3_5309_DCDVQGLEHDMEEINAR (UniProt Q9UPN3)”, for which the “probe-labelled cysteine peptide fold change” value (10 µM) came to 0.136 and the “probe-labelled cysteine peptide fold change” value (50 µM) is -0.0387.
For “MRPS34_P82930_93_SWLWQHDEPCYWR (UniProt P82930)” the same measures were 0.0173 and 0.142.
As to “MRPL45_Q9BRJ2_151_DIFIEAHLCLNNSDHDR (UniProt Q9BRJ2)”, the “probe-labelled cysteine peptide fold change” value by setting is: (10 µM) -0.648; (50 µM) -0.159.
